In all, about 69,000 compounds went through this assay and about 8,600 (12%) showed an effect of 50% or more. This excerpt belongs to a sample that is enriched for strong results.

The test system of this assay is Plasmodium berghei. The experiment in a line: Screen against P. berghei liver stage (PbLuc), transformed with Luciferase, at 10uM. The format is functional, HepG2. The note with it: tested at 10 uM.
As for `Fc1cnc(N2CCOCC3(CCCN(c4nncs4)C3)C2)nc1` (stereo not drawn), the INHIBITION came out at 41.5%.
As to `Cc1cc(C(=O)N2CCN(c3nc4c(C(C)C)cccc4s3)CC2)on1`, the INHIBITION worked out at 92.1%.
In the case of `c1ccc(OCCN2CCC(c3nnc(-c4cccnc4)o3)CC2)cc1` it was 20.8%; in that of `CC(Cn1cccn1)n1cnc2ccc(F)cc2c1=O` (stereo not drawn), 35%.
In the case of `Cc1nc(CN2CCCC(CCc3ccc(F)cc3F)C2)c[nH]1` (stereo not drawn) it was 33.5%.
In the case of `Cc1cccc(OCCCN2CCC(N(C)Cc3noc(C)n3)C2)c1` (stereo not drawn) it was 1.75%; in that of `Cc1ccccc1C(=O)NC[C@@H]1CCN(C(=O)CN2CCCC2)C[C@H]1O`, 44.3%.
Regarding `COCC(=O)N1CCc2ncc(Cn3cncn3)n2CC1`, the INHIBITION is recorded as 15.9%.
Next, `Cc1nnsc1C(=O)NCc1cccnc1N1CCc2ccccc2C1`: 5.8%; `O=C1NCCCCC1NCc1csc(-c2ccccn2)n1` (stereo not drawn): 8.07%; `O=C1NCC2(CCCN(C(=O)Cn3nc4ccccc4n3)CC2)O1` (stereo not drawn): 4.87%.
In the case of `CC(C)c1cc(CN2CCC(CC(=O)O)CC2)no1` it was 53%; in that of `CN(C)C(=O)CN1C(=O)CCC12CCN(Cc1cccn1C)CC2`, 33.2%.
`CNC(=O)CN1CCOCC2(C1)CN(C(=O)C(C)C)CCO2` (stereo not drawn): the INHIBITION is -15.7%.
`CCC1CCC(NCCN2CCOCC2)CC1` (stereo not drawn): the INHIBITION is on record as 49.4%.
In the case of `CC(C)n1ccnc1CN1CCCN(C(=O)c2ncccc2O)CC1` it was 32.45%; in that of `CC(C)NS(=O)(=O)c1cc(C(=O)O)cc(-c2ccccc2C#N)c1`, 53.8%; in that of `O=C(CC1CCC1)N1CCCC(CO)(CC2CC2)C1` (stereo not drawn), 22.1%.
Next, `Cc1ccc(C(=O)Nc2ccc(N3CCC(O)CC3)c(C#N)c2)s1`: 17.6%.
With `c1cncc(-c2nccc(CN3CCC(N4CCCCC4)CC3)n2)c1`, the INHIBITION is 17.1%.
Regarding `O=C(NCCc1nncn1C1CC1)c1cnn(Cc2ccccc2)c1`, the INHIBITION is reported as 4.13%.
Next, `Cc1csc(CN2CCC(C(=O)O)(n3ccc(-c4ccco4)n3)CC2)n1`: 51.3%.
In the case of `COc1ccc2nc(C)c(C(=O)NCCN3CCS(=O)(=O)CC3)cc2c1` it was 46.9%.
With `N#Cc1cc(S(N)(=O)=O)ccc1N1CCc2c(Cl)cccc2C1`, the INHIBITION came out at 9.52%.
Next, `CCC(=O)NCC(=O)NC(C)c1sc(-c2ccccc2F)nc1C` (stereo not drawn): -2.94%; `COC(=O)c1ccc(S(=O)(=O)NC2CNC(=O)C2)cc1` (stereo not drawn): 60.6%.
Consider `NC(=O)c1ccc(NC(=O)Cn2cc(I)cn2)cc1`, for which the INHIBITION is reported as 40%.
Next, `O=C(NC1CC1)N1CCC2(CC1)CC(N1CCOCC1)c1ccccc12` (stereo not drawn): 43%.
Next, `COc1cccc(COCC(=O)N2CCCN(CC(N)=O)CC2)c1`: -101%; `CCC(C)(C)n1nnnc1C(c1cccs1)N1CCCCC1` (stereo not drawn): 21.7%; `COc1ccc(CNCc2ccnc(N3CCOCC3)c2)c(OC)c1`: 29.6%.
On to `CC(C)CCN1C2(CCN(C(=O)C3(C)CC3)C2)c2ccccc2S1(=O)=O` (stereo not drawn), for which the INHIBITION is 6.55%.
In the case of `COc1ccc(CNC(Cc2ccsc2)c2ncccc2C)cc1OC` (stereo not drawn) it was 55.05%; in that of `COc1ccc(NC(=O)N(CCO)Cc2ccsc2)c(OC)c1`, 5.85%.
In the case of `CC(C)CCC(=O)NCc1ccc(N2CCCCC2)cc1` it was 15.5%; in that of `CN(CCCOc1ccc(F)cc1)Cc1nc2c(cnn2C)c(=O)[nH]1`, 39.2%; in that of `Cn1nc(CNC(=O)c2ccc3c(c2)OCO3)c2c1CCOC2`, 40.8%.
With `COc1ccc2c(c1)C(=O)NC1(CC2)CCN(Cc2cccnc2)C1` (stereo not drawn), the INHIBITION turned out to be 2.1%.
Next, `CN(C)Cc1cc(=O)n2c(n1)CN(C(=O)Cc1ccsc1)CCC2`: 33.5%; `Brc1cccc(-c2noc(C3COCCO3)n2)c1` (stereo not drawn): -99.3%; `CCn1cnnc1C1CCN(C(=O)c2ccccc2F)CC1`: 21%.
Take `Cn1ccnc1CN1CCCCC1c1nc(-c2ccccc2)no1` (stereo not drawn): the INHIBITION worked out at 30.4%.
Consider `O=C(Cc1cccs1)N1CCc2nnc(COc3cncnc3)n2CC1`, for which the INHIBITION came out at 47.5%.
In the case of `CO[C@@H]1CCN(S(=O)(=O)c2cccnc2)[C@@H]2CN(CC3CC3)C[C@@H]21` it was 53.2%; in that of `CCN(CCNC(=O)c1cccc(C)c1C)C1CC1`, -16%; in that of `CC(C)=CCC1(C(=O)O)CCCN(c2ccnc(C)n2)C1` (stereo not drawn), 47.4%.
In the case of `Cc1ccccc1C(=O)N1CCC2(CC1)CC(c1cnn(C)c1)CO2` (stereo not drawn) it was 53.2%; in that of `O=C(CCn1cnc2cc(F)c(F)cc21)N1CCN2CCCCC2C1` (stereo not drawn), 23.4%; in that of `Cn1ccnc1CN1CCC2(CC1)CN(c1ccccn1)CCO2`, 91.9%.
In the case of `c1ccc(C2CN(CCc3ccncc3)CCO2)cc1` (stereo not drawn) it was 6.12%.
Regarding `NC(=O)c1ccc(CNC2CC2)cc1`, the INHIBITION was -30.1%.
`O=C(O)c1cc(C2CC2)nc2c(Cl)cnn12`: the INHIBITION was determined as 29.2%.
Next, `CN(C)C(=O)c1cn[nH]c1C1CCCN1Cc1cncn1C` (stereo not drawn): -11.3%; `COc1ncccc1C(=O)NC1(c2cccc(F)c2)CCOCC1`: 65.3%.
On to `Cc1ccoc1C(=O)NCCS(=O)(=O)N1CCSCC1`, for which the INHIBITION is recorded as 4.52%.
In the case of `O=C(CC1CC1)N[C@@H]1CN(C(=O)c2ccsc2)C[C@@H]2CCCO[C@@H]21` it was 63.8%.
In the case of `OCC1CCC2(CC1)CN(Cc1ccccn1)Cc1ccccc1O2` (stereo not drawn) it was 21%; in that of `COc1cc(S(=O)(=O)N2CCc3ccccc32)cc(C(=O)O)c1OC`, 48.2%.
As for `CCCC(=O)Nc1ccc(CC(=O)N(C)CCc2cn[nH]c2)cc1`, the INHIBITION is 17.3%.
Turning to `O=C(NCC1CCC1)c1ccnc(-n2ccnc2)c1`, the INHIBITION stood at -13.6%.
In the case of `O=C(O)CCn1ccc(=O)c2ccccc21` it was 35.1%.
In the case of `CN1CCCCCC1C(=O)N1CCN(c2ccccc2C#N)CC1` (stereo not drawn) it was 62.4%; in that of `CNC(=O)N1CCc2cc(C(=O)N(C)C)c(NCC3CC3)nc2CC1`, -25%.
As for `Cc1cc(N2CCCC2c2nnc3n2CCCCC3)nc(N)n1` (stereo not drawn), the INHIBITION is recorded as 63.6%.
In the case of `Cc1ccc(N2CCCC3(COCCN(c4cnccn4)C3)C2)nn1` (stereo not drawn) it was -22.1%; in that of `COc1ccc(-c2c(C)nn3c(=N)c(C#N)n[nH]c23)cc1OC`, 85%; in that of `CC(=O)N(C)CCc1nc(-c2cc(C(N)=O)co2)cs1`, -91.4%.
Next, `Cc1c(F)cccc1S(=O)(=O)NCCN`: 4.3%.
Next, `CN(Cc1ccc([S+](C)[O-])cc1)c1cncc(Cl)n1` (stereo not drawn): 52.2%; `Cc1cc(Cc2ccccc2)cc(C2CCCNC2)n1` (stereo not drawn): 28.5%.
Consider `O=C(c1ccccn1)N1CCC2(CC1)CN(c1cncnc1)C(=O)CO2`, for which the INHIBITION is recorded as 40.4%.
Next, `CS(=O)(=O)CCn1ccc(NC(=O)Cc2ccccc2F)n1`: 21.2%; `CCOCCC(=O)N1CCc2cccc(S(=O)(=O)N3CCOCC3)c2C1`: 53.9%; `CCCn1cc(NC(=O)NCC2CCS(=O)(=O)C2)nn1` (stereo not drawn): 16.6%.
In the case of `O=C(Nc1nnc[nH]1)C(c1cccc(F)c1)N1CCOCC1` (stereo not drawn) it was 52.6%.
For `CCNc1cc2c(nn1)CCN(C(=O)c1ccnc(C)n1)C2`, the INHIBITION worked out at 7.75%.
With `CC(C)NC(=O)N1CCC2(CC(=O)N(c3ccsc3)C2)C1` (stereo not drawn), the INHIBITION is on record as 48.2%.
Next, `Cc1cc(=O)n2nc(Oc3ccc(Cl)c(C)c3)sc2n1`: 16.3%.
In the case of `O=C(NCCCN1CCOCC1)c1cc(-c2ccco2)[nH]n1` it was -26.5%.
Next, `COCCn1cc2c(n1)C(CNCc1nccs1)OCC2` (stereo not drawn): 26.3%; `Cc1[nH]c2ccc(CNc3cc(C(N)=O)ccn3)cc2c1C`: 16.9%.
For the compound `Cc1cc(N2CCC(n3cc(CN4CCNCC4)nn3)CC2)ccn1`, the INHIBITION turned out to be 49.9%.
In the case of `O=C1COC2(COCCN(c3ccccn3)C2)CN1c1cccc(F)c1` (stereo not drawn) it was 31.2%.
In the case of `CC(C)c1cc(COCCCC(=O)O)no1` it was 38.2%; in that of `c1csc(SCC2CN=C(N3CCOCC3)S2)c1` (stereo not drawn), -12.9%; in that of `Cn1ccnc1-c1nccn1C[C@@H]1CCCN2CCCC[C@H]12`, 12%.
Next, `Cn1cnc(S(=O)(=O)NCCCN2CCCC2)c1Cl`: -9.76%; `CC(C)N1CCOC(CC(=O)N2CCCN(Cc3cccs3)CC2)C1` (stereo not drawn): 28.5%; `CN(C)CCN1C(=O)CCC12CCCN(C(=O)c1cccnc1)CC2` (stereo not drawn): -38.1%.
For `Cc1nnsc1C(=O)NCC1CCN(c2ccccn2)CC1`, the INHIBITION is recorded as 14.6%.
In the case of `COc1ccc(OCc2nc(C(=O)N3CC[C@H](O)[C@@H](O)C3)co2)cc1` it was -38.2%; in that of `Fc1ccc(CN2CCOCC3(CCN(Cc4nccs4)C3)C2)cc1` (stereo not drawn), 7.24%; in that of `CC(OCC1CC1)C(=O)NCCC(=O)Nc1ccccn1` (stereo not drawn), 1.74%.
Next, `Cc1nc(NC(=O)c2c(-n3cnnn3)sc3c2CCC3)sc1C`: 93.7%.
Next, `CN1CCC(NC(=O)c2cc(C3CCCCC3)nc3ccccc23)CC1`: 10.5%; `Cc1nc(CN2CCCC23CCN(c2nc4ccccc4s2)CC3)co1`: 14.1%; `Cc1nn(C)c2cn(C(C)C(=O)NCc3cccc(F)c3)nc12` (stereo not drawn): 58.2%.
For the compound `COc1ccc(F)c(-c2ncccc2C(=O)N2C[C@@H]3CC[C@H]2C3)c1`, the INHIBITION is recorded as 39%.
Turning to `Cc1ccc(C(CNC(=O)c2c(C)noc2C(C)C)N(C)C)cc1` (stereo not drawn), the INHIBITION is listed as 7.12%.
In the case of `COc1ccccc1N1CCN(C(=O)CCn2ccc(C)n2)CC1` it was 16.2%; in that of `c1ccc(CN2CC[C@@H]3O[C@H](COCc4ccncc4)CC[C@@H]32)nc1`, 14.8%; in that of `CCC(=O)N1CCCC1c1ccsc1` (stereo not drawn), 50.4%.
Next, `CN(CC(F)(F)F)C(=O)Cn1cc(NC(=O)C(C)(C)C)cn1`: -0.551%; `CCC(CC)C(O)CNC(=O)Cc1c[nH]c2ncccc12` (stereo not drawn): 2.38%.
Next, `COc1cccc(S(=O)(=O)N2CCCc3c(OC)nn(C)c3C2)c1`: 18.5%; `Cc1cc2nc(SCC(=O)N3CCCC3)n(-c3ccccc3)c(=O)c2[nH]1`: 16.6%; `Cc1cnc(N2CCCC3(COCCN(c4ccc(C)nn4)C3)C2)nc1` (stereo not drawn): 52.6%.
On to `Cc1nc(C)n(C2CCCN(C(=O)c3ncoc3C(C)C)C2)n1` (stereo not drawn), for which the INHIBITION is 38.5%.
